Key:
GST-Dm-Relish = target: T1, GST-Dm-Relish (Drosophila melanogaster, UniProt Q94527 99-473); assay: protein-binding microarray (PBM); PBM: ~300 nM protein, 6 mM HEPES pH 7.8, 80 mM KCl, 0.5 mM EDTA, 0.5 mM EGTA, 6% glycerol, 35 ng/ul poly-dIdC, 1% milk, 1 h, room temperature; Ap Aiptasia and Nv Nematostella (sea anemones) / Co Capsaspora / Aq Amphimedon (sponge) / Dm Drosophila / Hu human; RHD is the Rel homology domain; high values mean tight binding; conditions: dsDNA, one strand shown
T1 sequence: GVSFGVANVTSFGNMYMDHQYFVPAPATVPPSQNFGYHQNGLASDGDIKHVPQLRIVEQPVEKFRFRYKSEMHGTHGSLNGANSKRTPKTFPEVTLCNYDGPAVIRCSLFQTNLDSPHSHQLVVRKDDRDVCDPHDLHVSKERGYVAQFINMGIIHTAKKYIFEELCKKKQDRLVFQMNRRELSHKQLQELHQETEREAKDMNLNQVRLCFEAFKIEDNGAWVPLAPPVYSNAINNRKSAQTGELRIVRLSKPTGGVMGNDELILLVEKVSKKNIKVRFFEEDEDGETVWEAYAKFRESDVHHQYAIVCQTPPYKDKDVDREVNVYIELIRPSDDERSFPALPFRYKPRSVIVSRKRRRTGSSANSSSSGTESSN

GST-Aq-NF-kB = target: T2, GST-Aq-NF-kB (Amphimedon queenslandica, UniProt A9Y5G7 2-389); assay: as above; conditions: dsDNA, one strand shown
T2 sequence: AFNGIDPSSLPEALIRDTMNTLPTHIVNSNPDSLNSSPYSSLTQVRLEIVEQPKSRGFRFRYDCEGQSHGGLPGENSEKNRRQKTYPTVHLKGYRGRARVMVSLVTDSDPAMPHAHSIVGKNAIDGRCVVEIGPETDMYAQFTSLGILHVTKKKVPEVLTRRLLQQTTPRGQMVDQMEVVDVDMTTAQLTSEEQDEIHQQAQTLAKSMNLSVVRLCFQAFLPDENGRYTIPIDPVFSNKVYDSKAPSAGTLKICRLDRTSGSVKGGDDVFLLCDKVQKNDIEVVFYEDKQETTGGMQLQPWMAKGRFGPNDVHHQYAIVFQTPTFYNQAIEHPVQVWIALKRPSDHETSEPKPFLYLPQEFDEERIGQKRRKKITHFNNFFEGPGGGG

Sequence	binding signal (GST-Dm-Relish)	binding signal (GST-Aq-NF-kB)
CCGATTAACATCAAGTACTTTCCTGATGTTAATCGGGTCTTGATTCGCTTGACGCTGCTG	5.26 z-score	1.81 z-score
CCGATTAACATCACGGGCATTCCTGATGTTAATCGGGTCTTGATTCGCTTGACGCTGCTG	2.37 z-score	3.21 z-score
CCGATTAACATCACGAAAATTCCTGATGTTAATCGGGTCTTGATTCGCTTGACGCTGCTG	1.12 z-score	1.41 z-score
CCGATTAACATCAGGACATCCCATGATGTTAATCGGGTCTTGATTCGCTTGACGCTGCTG	3.93 z-score	2.15 z-score
CCGATTAACATCAGAAATTTTCCTGATGTTAATCGGGTCTTGATTCGCTTGACGCTGCTG	1.39 z-score	1.31 z-score
CCGATTAACATCAGGTAAGTCCATGATGTTAATCGGGTCTTGATTCGCTTGACGCTGCTG	1.83 z-score	2.33 z-score
CCGATTAACATCACGGACTTTCCTGATGTTAATCGGGTCTTGATTCGCTTGACGCTGCTG	2.95 z-score	5.31 z-score
CCGATTAACATCACGGAATTTTCTGATGTTAATCGGGTCTTGATTCGCTTGACGCTGCTG	1.06 z-score	2.35 z-score
CCGATTAACATCAACAAAATTCCTGATGTTAATCGGGTCTTGATTCGCTTGACGCTGCTG	1.6 z-score	1.34 z-score
CCGATTAACATCAGGAAAAGTACTGATGTTAATCGGGTCTTGATTCGCTTGACGCTGCTG	4.26 z-score	1.14 z-score
CCGATTAACATCAAGGAATTCCATGATGTTAATCGGGTCTTGATTCGCTTGACGCTGCTG	2.32 z-score	1.54 z-score
CCGATTAACATCAAAATTTTCCTTGATGTTAATCGGGTCTTGATTCGCTTGACGCTGCTG	2.92 z-score	1.12 z-score
CCGATTAACATCAAAGAAATTCCTGATGTTAATCGGGTCTTGATTCGCTTGACGCTGCTG	1.96 z-score	1.44 z-score
CCGATTAACATCAAAAAACTTCCTGATGTTAATCGGGTCTTGATTCGCTTGACGCTGCTG	1.56 z-score	1.4 z-score
CCGATTAACATCAGGTAACTACCTGATGTTAATCGGGTCTTGATTCGCTTGACGCTGCTG	3.08 z-score	3.17 z-score
CCGATTAACATCACGGAAATTCCTGATGTTAATCGGGTCTTGATTCGCTTGACGCTGCTG	1.83 z-score	4.88 z-score
CCGATTAACATCACGGAATTTTATGATGTTAATCGGGTCTTGATTCGCTTGACGCTGCTG	1.2 z-score	2.25 z-score
CCGATTAACATCACGTAAATTCCTGATGTTAATCGGGTCTTGATTCGCTTGACGCTGCTG	1.43 z-score	1.08 z-score
CCGATTAACATCAGGAAATACCATGATGTTAATCGGGTCTTGATTCGCTTGACGCTGCTG	3.07 z-score	3.27 z-score
CCGATTAACATCACCCTTGCAGGTGATGTTAATCGGGTCTTGATTCGCTTGACGCTGCTG	1.5 z-score	1.27 z-score
CCGATTAACATCAAAGGAATTTCTGATGTTAATCGGGTCTTGATTCGCTTGACGCTGCTG	1.13 z-score	1.12 z-score
CCGATTAACATCAAGGAAACTCCTGATGTTAATCGGGTCTTGATTCGCTTGACGCTGCTG	1.12 z-score	2.64 z-score
CCGATTAACATCACTGGAATTCCTGATGTTAATCGGGTCTTGATTCGCTTGACGCTGCTG	2.95 z-score	1.7 z-score
CCGATTAACATCAGGAATTCCACTGATGTTAATCGGGTCTTGATTCGCTTGACGCTGCTG	3.07 z-score	1.57 z-score
CCGATTAACATCAATAAAATTCCTGATGTTAATCGGGTCTTGATTCGCTTGACGCTGCTG	1.81 z-score	1.79 z-score
CCGATTAACATCAAAAAATCTCCTGATGTTAATCGGGTCTTGATTCGCTTGACGCTGCTG	1.02 z-score	1.21 z-score
CCGATTAACATCAGGAAAAATCCTGATGTTAATCGGGTCTTGATTCGCTTGACGCTGCTG	1.66 z-score	1.79 z-score
CCGATTAACATCACGGAAAATCCTGATGTTAATCGGGTCTTGATTCGCTTGACGCTGCTG	1.04 z-score	3.9 z-score
CCGATTAACATCAGGAATTCCGATGATGTTAATCGGGTCTTGATTCGCTTGACGCTGCTG	2.4 z-score	1.28 z-score
CCGATTAACATCAGGAAATTTTATGATGTTAATCGGGTCTTGATTCGCTTGACGCTGCTG	1.46 z-score	1.85 z-score

Source: PMC5700166
